# PubChem BioAssay
# A number with no mark means an inactive call. No rule for the calls is given here.
# Tested on: Aerobactin synthetase IucA (Klebsiella pneumoniae hvKP1)
# Assay: IucA enzyme inhibition, primary screen, biochemical, Spectrum library (AID 1346200);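 also: 100% = wells without compound and 0% = wells lacking enzyme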
# Details: malachite green pyrophosphate, A620, at 8 µM, hits give low values
row,Compound,activity remaining [%]
1,c1ccc(-c2ccc(C(c3ccccc3)n3ccnc3)cc2)cc1 (configuration not stated),111
2,CC(=O)OCC(=O)[C@@]12OC3(CCCC3)O[C@@H]1CC1C3CCC4=CC(=O)C=C[C@]4(C)[C@@]3(F)[C@@H](O)C[C@@]12C (some centres not stated),90.4
3,CO[C@@H]1[C@@H](OC(N)=O)[C@@H](O)[C@H](Oc2ccc3c(O)c(NC(=O)c4ccc(O)c(CC=C(C)C)c4)c(=O)oc3c2C)OC1(C)C,129
4,CCN(CC)CCNc1ccc(CO)c2sc3ccccc3c(=O)c12,114
5,O=C(O)CCCCC1CCSS1 (configuration not stated),103
6,COc1ccc2c(c1)OC[C@@H](Cc1ccc(OC)c(OC)c1)[C@@H]2O,121
7,COc1cc(OC)c(C(C)=O)c(O)c1C,101
8,COc1ccc(-c2cc(=O)c3c(OC(C)=O)cc(OC(C)=O)cc3o2)cc1,108
9,O=C(/C=C(\O)c1ccccc1)c1ccccc1O,120
10,NC[C@H]1O[C@H](O[C@H]2C(O[C@@H]3O[C@H](CO)[C@@H](O)[C@H]3O)[C@@H](O)[C@H](N)C[C@@H]2N)[C@H](N)[C@@H](O)[C@@H]1O (some centres not stated),123
11,CC(=O)Oc1ccc2c(c1C(C)C)CCC1C(C)(C)CCC[C@]21C (some centres not stated),97.3
12,COc1cc(NC(C)CCCN)c2ncccc2c1 (configuration not stated),123
13,O=C1CC(c2ccccc2)Oc2ccccc21 (configuration not stated),125
14,CN(C)/N=N/c1nc[nH]c1C(N)=O,107
15,CC(C)N=C(N)/N=C(\N)Nc1ccc(Cl)cc1,102
16,C=C1C2CC[C@@]3(C)[C@H](c4ccoc4)OC(=O)C[C@]13O[C@H]1CC(=O)C(C)(C)C(CC(=O)OC)C21C (some centres not stated),124
17,CC1=CCc2c(cc3oc(C)cc(=O)c3c2O)OC1,120
18,FC(F)(F)C(Cl)Br (configuration not stated),106
19,COc1cc(O)c2c(c1)C(=O)c1cc(C)cc(O)c1C2=O,97.7
20,CN1CCC(=C2c3ccccc3Sc3ccccc32)CC1,119
21,CC(C(=O)O)c1ccc(-c2ccccc2)c(F)c1 (configuration not stated),104
22,C=CCSC[C@@H](N)C(=O)O,98.6
